# Measured values from ChEMBL document CHEMBL3988442, “University of Dundee, Small-Polar-MMV Screening Library” (2021).
# The whole screen tested about 53,000 compounds, of which about 900 (1.7%) showed an effect of 50% or more. What follows is part of a selection rich in strong results, with near analogues and random picks from the rest.
# Tested on: Mycobacterium tuberculosis
# Assay: Cornell - Phenotypic assay to identify agents that inhibit growth of Mycobacterium tuberculosis
# Type: functional
# Design: scale not given: direction of the effect not stated beside the values
# Settings: 10 mM as filed; unlikely as a test dose
row,Structure (SMILES),Percent Effect [%]
1,CNC(=O)C1(C)CN(c2nnc(C)c3ccccc23)CCO1 (configuration not stated),14
2,CCn1nc(C)c2ncnc(N(C)C)c21,-48.95
3,CCNC(=O)NCc1ccc(-n2ccc(C(F)(F)F)n2)cc1,21.88
4,CCNC(=O)N1CCN(c2nc3ccccc3n2C)CC1,17.71
5,COc1cccc(CCC2CCCN(C(=O)c3ccccn3)C2)c1 (configuration not stated),5.867
6,COCc1nc(CNc2cc(C)nc(N3CCCCC3)n2)no1,-11.46
7,Cc1nc(N2CCOCC2)nc(C)c1NS(=O)(=O)c1ccccc1,18.03
8,c1cnc(CC2COCCN(C3CCCCC3)C2)cn1 (configuration not stated),63.08
9,CC(C(=O)Nc1ccccc1Sc1ccccc1)S(C)(=O)=O (configuration not stated),13.38
10,CNC(=O)[C@@H]1CN(C(=O)COC)C[C@H]1c1ccnc(N2CCCC2)n1,50.96
11,CN(C)c1nccnc1C1CCN(c2cnccn2)CC1,17.38
12,Cc1nnc([C@@]23CCO[C@@H]2CCN(Cc2ccc4c(c2)OCO4)C3)o1,-5.266
13,NCc1cnn(-c2ccccc2C(=O)NCc2ccccc2Cl)c1,-1.327
14,CCc1ncc(CN[C@@H]2CCCN(C(C)=O)[C@H]2c2ccc(C)s2)cn1.Cl,15.97
15,COc1ccccc1NCc1cscn1.Cl,16.2
16,O=S(=O)(Nc1cnc(N2CCOCC2)nc1)c1ccc(C(F)(F)F)cc1,57.68
17,COc1ccc(NC2CCCN(Cc3cnc(N(C)C)s3)C2)cc1OC (configuration not stated),55.76
18,O=C(O)[C@H]1CN(Cc2ccccc2)C[C@@H]1C(=O)c1ccccc1,51.09
19,O=C(NCCc1ccccc1)NCC(O)c1cccs1 (configuration not stated),16.84
20,COc1ccc(N2CCC(N3C[C@H](NC(C)=O)[C@@H](C(C)C)C3)CC2)cc1,33.6
21,Fc1ccc(C(NCc2nnc(C3CC3)o2)C2CCC2)cc1 (configuration not stated),14.86
22,CS(=O)(=O)N1CCCC1C(=O)Nc1cnc2n1CCCC2 (configuration not stated),9.053
23,Cc1nn(CC(C)C)c(N(C)C)c1CNCCS(C)(=O)=O,83.1
24,CCOc1c(Cl)cc(/C=C/c2ncc(C(=O)O)s2)cc1OC,33.38
25,Cc1nn(Cc2ccc(F)cc2)c2[nH]nc(N)c12,41.44
26,O=C(c1cc(C2CC2)[nH]n1)N1CCN(Cc2ccc3c(c2)OCO3)CC1,83.19

row,Structure (SMILES),Percent Effect [%]
1,CS(=O)(=O)N1CC(c2ccnc(Nc3ccccn3)n2)C1,3.174
2,Cc1cc(NC(=O)C2CCN(c3ncccc3C#N)CC2)no1,-28.06
3,Cn1ncc2c(N3CCC(CCO)CC3)nc(C(C)(C)C)nc21,26.71
4,CCN(CC1CCCO1)C(=O)Nc1ccc(F)cc1OC (configuration not stated),2.654
5,Cc1nnc(SCC(=O)c2cc3c(cc2Cl)NC(=O)C3)s1,21.14
6,CC(Cn1cccn1)NCc1csc(-c2ccc3c(c2)OCO3)n1 (configuration not stated),59.29
7,CCS(=O)(=O)N1CCCCC1c1nc(CC(C)C)no1 (configuration not stated),28.4
8,COc1cccc(Nc2nc(-c3ccncc3)nc3c2CNCC3)c1.Cl,-3.556
9,Cc1ccc(Oc2cc(CN)ccn2)cc1C.Cl,-26.7
10,Cc1cc(N(C)CC2COc3ccccc3O2)nc(C)n1 (configuration not stated),22.34
11,CC1(CNC(=O)NCc2ccsc2)CCCS1 (configuration not stated),1.003
12,CN(C)CCNC(=O)c1ccn(-c2ccc3ccccn23)n1.O=C(O)C(F)(F)F,12.93
13,NC(=O)CN1CCC(c2csc(Nc3cnccn3)n2)CC1,53.63
14,Cc1cc(C)n(CCNc2ncnc3c2NC(=O)CN3)n1,18.99
15,Fc1cccc(N2CCCC3(CN(Cc4cccnc4)CCO3)C2)c1.O=C(O)C(F)(F)F.O=C(O)C(F)(F)F.O=C(O)C(F)(F)F (configuration not stated),54.92
16,CCn1cc2c(n1)C(COC)CN(C(=O)c1ccccn1)C2 (configuration not stated),22.8
17,Cc1cc(NCc2cccc(C#N)c2)ccc1Br,50.78
18,O=C(Cc1c[nH]c2ccccc12)N1CCN(C(=O)c2ccoc2)CC1,-1.862
19,COCCC(=O)N1C[C@H]2CN(Cc3cccnc3)C(=O)[C@H]2C1.O=C(O)C(F)(F)F,9.901
20,OCCn1nccc1C1CCN(CCOc2ccccc2Cl)CC1,-31.74
21,COc1cccc(-c2nc(C)c(C(=O)N[C@@H](CCSC)C(=O)O)s2)c1,4.928
22,Cc1cc(C(C)(O)CNC(=O)c2ccc(Br)o2)c(C)o1 (configuration not stated),53.63
23,Cc1cc(NCc2ccc(CO)cc2)n2nc(C)cc2n1,-38.88
24,CN(C(=O)C1(C#N)CCCCC1)c1nccs1,17.67
25,COc1ncc(-c2cc(NC3CCCC3)nc3[nH]ccc23)c(OC)n1,89.73
26,FC1(F)CCN(Cc2cccnc2)CC12CCN(c1ccccc1)C2.O=C(O)C(F)(F)F.O=C(O)C(F)(F)F.O=C(O)C(F)(F)F (configuration not stated),59.15

row,Structure (SMILES),Percent Effect [%]
1,CCOc1ccccc1C(=O)NCCC(O)c1ccoc1 (configuration not stated),22.79
2,C=C/C=c1\c(=C/C)oc2c(NCc3ccccc3)ncnc12,8.559
3,FC(F)c1nnc2ccc(N3CCC4(CCOC4)C3)nn12 (configuration not stated),23.66
4,CO[C@H]1C[C@@H]2CN(C(=O)c3ccc(C)s3)C[C@@H]2C1,41.56
5,Cn1c(CCN2CCN(c3ccc(O)cc3)CC2)nc2ccccc21,103.8
6,COc1cccc(CCC2CCCN(C(C)=O)C2)c1 (configuration not stated),19.46
7,Cc1cc(C)c(C(=O)N(C)CCN(C)C(=O)OC(C)(C)C)[nH]1,68.36
8,CCCn1nnnc1CN(C)C(C)c1ccc(C)cc1 (configuration not stated),18.09
9,CC(C)(C)n1cc(NC(=O)C2CN(Cc3ccccc3)CCO2)cn1 (configuration not stated),19.34
10,CN(Cc1noc(C(C)(C)C)n1)Cc1ccccc1N1CCCCC1,2.184
11,c1cncc(CNc2ccccc2-c2nn[nH]n2)c1,72.98
12,CCCn1nnnc1CN(c1ccc(C)cc1)C(C)C,13.52
13,Cc1cc2c(=O)n3c(nc2s1)CCN(C(=O)c1sc(C)nc1C)CC3,10.24
14,C[S+]([O-])c1nncn1CC(=O)c1ccc2c(c1)CCO2 (configuration not stated),2.009
15,CN(C)CC(=O)N1CCC2(CCc3cc(-c4cccnc4)ccc32)CC1.O=C(O)C(F)(F)F.O=C(O)C(F)(F)F,11.92
16,O=C(O)CC(O)(CC(=O)O)C(=O)O.O[C@@]1(c2ccccn2)CC[C@H]2CN(Cc3cccc(Cl)c3Cl)C[C@H]21,3.215
17,Cc1ccc(CN2CCc3onc(C(=O)NCCN(C)C)c3C2)o1.O=C(O)C(F)(F)F.O=C(O)C(F)(F)F,6.093
18,O=C(C[S+]([O-])Cc1cccc(Cl)c1)NC1CCCC1 (configuration not stated),37.46
19,Fc1ccc(CNCCn2cccn2)cc1F,-21.78
20,Cc1cc(C(=O)N2CCN(c3nc4ccccc4s3)CC2)no1,-60.39
21,CN(Cc1ccc(F)cc1)[C@@H]1CN(S(=O)(=O)N(C)C)C[C@H]1O,11.25
22,CC(=O)Nc1cccc2c1ccn2CC(=O)Nc1n[nH]c(CC(C)C)n1,-27.06
23,Oc1ccccc1-c1n[nH]c(C2CC2)n1,-27.03
24,CC1CCN(C(=O)NCCc2cc(F)ccc2F)C1 (configuration not stated),29.01
25,COc1cccc(CN(Cc2ccco2)Cc2[nH]cnc2C)c1.O=C(O)CC(O)(CC(=O)O)C(=O)O,-15.02
26,OC(CN(Cc1ccccc1)Cc1ccncc1)c1cccs1 (configuration not stated),4.252

row,Structure (SMILES),Percent Effect [%]
1,Nc1ncc2c(n1)CN(C1CCCC1)C2=O,100.2
2,CC(C)NC(=O)N1CCCn2cnc(CO)c2C1.O=C(O)C(F)(F)F,25.62
3,CCCc1cncnc1N1CCC(NCc2ccncc2)CC1,-49.68
4,CC(C)=CCCC(C)(O)c1cc(C(N)=O)no1 (configuration not stated),37.88
5,Cc1cc(C)n(C2CN(Cc3noc(C4CC4)n3)C2)n1,7.043
6,CCN1CCn2c(C)cnc2C12CCN(C(=O)c1cscn1)CC2.O=C(O)C(F)(F)F.O=C(O)C(F)(F)F,-12.15
7,CCOc1cc([C@@H]2N[C@H](c3nccs3)Cc3ccsc32)ccc1OC,39.28
8,O=C(NCCn1ccnc1)N1CCN(c2nccs2)CC1,-3.95
9,Cc1nc(CCNC(=O)NC(C)c2ccc3c(c2)OCCO3)cs1 (configuration not stated),-7.5
10,Cc1ccc(C(=O)N2C[C@H]3CCC[C@@]3(COc3ccccn3)C2)nc1.O=C(O)C(F)(F)F.O=C(O)C(F)(F)F,19.03
11,CCNC(c1cccnc1)c1ccc(F)c(C)c1 (configuration not stated),-53.96
12,COc1ccc(CNC(C)c2ccc(Cl)cc2)c(OC)c1OC (configuration not stated),4.187
13,N#Cc1cc(NS(=O)(=O)c2cc(C(=O)O)cc(Cl)c2Cl)ccc1F,13.91
14,CCOc1ccc(C(C)Nc2ncnc3c2CCNC3)cc1OCC (configuration not stated),51.31
15,CC(C)NC(=O)[C@@H](NC(=O)N1CCN(c2ccc(Cl)cc2)CC1)C(C)C,70.57
16,CN(C)CCC1CCN(c2cc(N3CCCC3CO)ncn2)CC1 (configuration not stated),-19.44
17,COc1ccc(N(c2ccc(OC)cc2)c2ccc(C(=O)O)s2)cc1,27.51
18,CCOc1cccc2c1OCC(=O)N(c1ccc3c(c1)OCO3)C2,-8.978
19,CN1C[C@@H](C(=O)NC(C)(C)C)[C@@]2(COc3ccc(F)cc3C2=O)C1,28.72
20,CCCOC1CCCN(Cc2nc(-c3ccc(F)cc3F)oc2C)C1 (configuration not stated),18.51
21,COc1ccc2c(c1)CN(c1cc(N3CCCC3CO)ncn1)CC2 (configuration not stated),24.46
22,Cc1cc(-c2cnc(NC3CCCC3)nc2-c2ccc(C)o2)on1,92.52
23,Cn1ncc2c(N3CCCN(C(=O)c4ccsc4)CC3)ncnc21,16.86
24,COc1cccc(-c2nc(C)c(C(=O)N[C@H](CO)CCSC)s2)c1,3.237
